In PubChem BioAssay (NCATS):
Records with an inconclusive call do not appear. A number with no mark means an inactive call. Activity calls are given as the source filed them. The call rests on the fitted dose curve; in most records, active means well fitted cell-killing curve with a large enough effect; inconclusive means small, poorly fitted or top-dose-only effect; inactive means flat fitted curve, though single readings scatter.

Experiment: Cellular viability qHTS for adrenocortical cancer (ACC) cell line NCI-H295R (AID 1963990); further: nearly all actives have a fitted effect of over 60% in size
Details: CellTiter-Glo ATP luminescence, 48 h; series mostly up to 46.1 µM; activity change, negative = viability loss: at the top concentration
Text: PI: Naris Nilubol, MD Surgical Oncology Program, National Cancer Institute (NCI) National Institute of Health (NIH), Bethesda, Maryland Adrenocortical cancer (ACC) is a rare malignancy with poor survival outcomes and few treatment options. Currently, mitotane is the only FDA-approved therapy for ACC. Although adjuvant radiation therapy is rarely utilized, it has the potential to improve survival in select cases. Through a quantitative high-throughput drug screen (qHTS), we identified auranofin (AF), a thioredoxin reductase (TXNRD) inhibitor, as a promising candidate drug. This study aims to evaluate whether AF can enhance the efficacy of radiation therapy in the treatment of ACC. Two human ACC cell lines, SW-13 and NCI-H295R, were screened using the National Center for Advancing Translational Sciences (NCATS) Pharmaceutical Collection (NPC) and the Mechanism Interrogation PlatE (MIPE) library (~4,991 compounds). CellTiter-Glo (Cat # G7570, Promega, Madison, WI) was utilized to measure cell viability. Described herein are the results of the corresponding viability assay.
PROTOCOL TABLE (as described by Inglese J, Shamu CE and Guy RK. 2007) SEQUENCE No. (e.g., 1, 2, 3, etc.); […] (e.g., Cells, Incubation, Reagent, etc.); VALUE; DESCRIPTION. 1; Cells; 5 uL; white, solid-bottom, 1536-well tissue-culture treated plates. 2; Time; overnight culture at 37C with 5% CO2. 3; Compounds and control; 23 nL; Kalypsis pin tool (Wako USA) equipped with a 1536-well pin head to transfer to the assay plates. 4; Time; 48 hours; 37C with 5% CO2. 5; Reagent; 4 uL; CellTiter-Glo luminescent substrate mix. 6; Time; 20 min at room temperature. 7; Detection; Luminescence; ViewLux plate reader NOTES (numbers refer to Sequence numbers above) 1. NCI-H295R cells were harvested from a T175 flask and resuspended in ITS-supplemented DMEM serum-free medium at a concentration of 300 000 cells/mL. Then 5 uL of resuspended cells were dispensed into each well of white, solid-bottom, 1536-well tissue-culture-treated plates using a multidrop combi dispenser. The plates were covered with stainless steel gasket lids. 2-3. The plates were cultured overnight at 37C with 5% CO2. Twenty-three nL of compounds (eight selected concentrations from the NPC / MIPE) or positive control (10 mM stock of bortezomib) in DMSO was transferred to each well of the assay plate using a pin tool (Kalypsys, San Diego, CA, USA). The final concentration of the compounds in the 5 uL assay volume ranged from 0.5 nM to 46 uM. 4-6. After 48 hours of incubation at 37C and 5% CO2, 4 uL of CellTilter-Glo luminescent substrate mix (Promega, Madison, WI, USA) was added to each well. Then the plates were incubated for 20 minutes at room temperature. 7. After incubation, luminescence was measured using a ViewLux plate reader (PerkinElmer, Waltham, MA, USA) with a clear filter was used to measure the number of metabolically competent cells. To determine compound activity in the qHTS assay, the titration-response data for each sample was plotted and modeled by a four-parameter logistic fit yielding IC50 and efficacy (maximal response) values. Raw plate reads for each titration point were normalized relative to positive control ([…], 100% inhibition) and DMSO-only wells (basal, 0%). REFERENCES: Inglese J, Shamu CE and Guy RK, Reporting data from high throughput screening of small molecule libraries, Nature Chemical Biology, 2007, 3(8): 438-441. doi.org/10.1038/nchembio0807-438.

| SMILES | Potency | activity change, negative = viability loss |
| --- | --- | --- |
| CC(C)(O)C1CCC(Nc2ccc3ncc(-c4cccc(C(F)(F)F)c4)n3n2)CC1 (stereo not given) | 4.47 µM (active) |  |
| CN(C)c1nc(N(C)C)nc(N(C)C)n1 | inactive |  |
| COC1CCC(N(C(=O)C2CCC(C)CC2)c2cc(C3=CCCCC3)sc2C(=O)O)CC1 (stereo not given) |  | 29.2% |
| CC(C)(S)[C@@H](N)C(=O)O |  | -1.21% [at 3.81 µM] |
| CC(=O)Nc1ccn(C2COC(COC(=O)c3ccccc3)O2)c(=O)n1 (stereo not given) |  | -24.3% |
| CC(=O)OCC(=O)[C@@]12N=C(C)O[C@@H]1C[C@H]1[C@@H]3CCC4=CC(=O)C=C[C@]4(C)[C@H]3[C@@H](O)C[C@@]12C | inactive |  |
| COC(=O)c1cc(Cl)c(NC(C)=O)cc1OC |  | -13.6% |
| CCCCCNC(=O)N1CCC(CN(Cc2ccc(Cl)cc2)Cc2ccc([N+](=O)[O-])s2)C1 (stereo not given) | 28.2 µM (active) |  |
| O=C1NC(=O)C(c2cnc3ccccn23)=C1c1cn2c3c(cc(F)cc13)CN(C(=O)N1CCCCC1)CC2 | 25.1 µM (active) |  |
| CCCCCC(C)N (stereo not given) |  | -19.1% |
| O=C(O)C1=CC(O)C(O)[C@H](O)C1 (stereo not given in full) |  | -15.6% |
| NC[C@H]1O[C@H](O[C@H]2[C@H](O)[C@@H](O[C@H]3O[C@H](CO)[C@@H](O)[C@H](N)[C@H]3O)[C@H](N)C[C@@H]2N)[C@H](N)C[C@@H]1O |  | -0.993% |
| COc1ccc(-c2cc(C(F)F)nn2-c2ccc(S(N)(=O)=O)cc2)cc1F |  | 3.53% |
| CN(C)C(=O)c1cc2cnc(Nc3ccc(N4CCNCC4)cn3)nc2n1C1CCCC1 |  | 0.361% |
| Cc1[nH]cnc1-c1ccc(Cl)cc1 |  | -19.2% |
| O=C(O)CN(CCOCCOCCN(CC(=O)O)CC(=O)O)CC(=O)O |  | -8.55% [at 0.587 µM] |
| CN(C)CCN1CCN(c2cccc(Cl)c2)C1=O |  | 1.81% |
| Cc1ccc2c(Cl)cc(Cl)c(O)c2n1 |  | -5.79% |
| CN1CCN(c2ccc(C(=O)Nc3n[nH]c4ccc(Cc5cc(F)cc(F)c5)cc34)c(NC3CCOCC3)c2)CC1 | 7.08 µM (active) |  |
| C=CC(=O)Nc1cccc(Nc2nc(Nc3ccc(OCCOC)cc3)ncc2F)c1 | 3.98 µM (active) |  |

| SMILES | Potency | activity change, negative = viability loss |
| --- | --- | --- |
| CC(C(=O)O)c1ccc2c(c1)[nH]c1ccc(Cl)cc12 (stereo not given) |  | -23.9% |
| CCN[C@H]1CN(CCCOC)S(=O)(=O)c2sc(S(N)(=O)=O)cc21 |  | -7.81% |
| Cc1cc(Nc2ncc(Cl)c(Nc3ccccc3S(=O)(=O)C(C)C)n2)c(OC(C)C)cc1C1CCNCC1 | 2.24 µM (active) |  |
| C[C@@H]1CC(=O)Nc2cccc(-c3ccc4c(c3)c(-c3cnn(C)c3)nn4C)c2N1 |  | 16.2% |
| COc1ccccc1O | 28.2 µM (active) |  |
| Cc1c(NC(C)C)c(=O)n(-c2ccccc2)n1C |  | -3.2% |
| C=C1C(=O)O[C@@H]2[C@H]3O[C@]3(C)CC/C=C(\C)CC[C@@H]12 | 10 µM (active) |  |
| CC(=O)Nc1cc(Oc2ccc3c(nc(Nc4ccc(F)cc4F)n3C)c2C)ccn1 | 2.24 µM (active) |  |
| Oc1c(Cl)cc(Cl)c2cccnc12 | 7.94 µM (active) |  |
| COc1cc(Cc2cnc(N)nc2N)cc(OC)c1OC |  | -10.7% |
| Cc1nc(N)ncc1-c1nc(N2CCOCC2)c2sc(C(C)(C)O)cc2n1 | 2.24 µM (active) |  |
| CN1C(=O)CC(C)(c2ccccc2)C1=O (stereo not given) |  | -13.3% |
| CN(C)[C@@H]1C(=O)C(C(=O)NCN2CCCC2)=C(O)[C@@]2(O)C(=O)C3=C(O)c4c(O)cccc4[C@@](C)(O)C3C[C@@H]12 (stereo not given in full) |  | -22.9% |
| C[C@@H]1O[C@@H](OC[C@H]2O[C@@H](Oc3c(-c4ccc(O)c(O)c4)oc4cc(O)cc(O)c4c3=O)[C@H](O)[C@@H](O)[C@@H]2O)[C@H](O)[C@H](O)[C@H]1O |  | 1.81% |
| CC(=O)Nc1ccc([C@H](C)C(=O)Nc2ncc(C(C)C)s2)cc1 | 3.55 µM (active) |  |
| O=C(c1ccc(F)cc1)N1CCC[C@H](c2nc(-c3ccc(F)cc3)no2)C1 |  | -2.57% |
| CCC[C@H](N[C@@H](C)C(=O)N1[C@@H]2CCCC[C@H]2C[C@H]1C(=O)O)C(=O)OCC |  | 1.88% |
| O=c1[nH]c(-c2ccc(C(F)(F)F)cc2)nc2c1CSCC2 |  | -0.624% |
| COc1cc(OC)c(/C=C/S(=O)(=O)Cc2ccc(OC)c(OP(=O)(O)O)c2)c(OC)c1 | 0.0282 µM (active) |  |
| O=C(Cc1ccc(-c2ccc(OCCN3CCOCC3)cc2)cn1)NCc1ccccc1 | 0.178 µM (active) |  |
